Experimental data as given in PubChem BioAssay AID485290 (National Center for Advancing Translational Sciences (NCATS), 2010).
“And” between values parts separate entries of the source, which are not always exact repeats. Identical values can stand only once. Among all 350,000 compounds or so, about 990 (0.28%) were called active. Entries that show only a call come without a potency. About 2% were inconclusive and are not listed. The call rests on the fitted dose curve; in most records, active means well fitted inhibition curve with a large enough effect; inconclusive means small, poorly fitted or top-dose-only effect; inactive means no such curve, though single readings can be large or run the other way. The sample as a whole holds a higher share of actives than the screen did. Some structures have more than one record in an assay (separate samples or runs), and their calls can disagree.

Target: Tyrosyl-DNA phosphodiesterase 1 (Homo sapiens) (UniProt Q9NUW8)
Sequence (Q9NUW8 whole entry, looked up): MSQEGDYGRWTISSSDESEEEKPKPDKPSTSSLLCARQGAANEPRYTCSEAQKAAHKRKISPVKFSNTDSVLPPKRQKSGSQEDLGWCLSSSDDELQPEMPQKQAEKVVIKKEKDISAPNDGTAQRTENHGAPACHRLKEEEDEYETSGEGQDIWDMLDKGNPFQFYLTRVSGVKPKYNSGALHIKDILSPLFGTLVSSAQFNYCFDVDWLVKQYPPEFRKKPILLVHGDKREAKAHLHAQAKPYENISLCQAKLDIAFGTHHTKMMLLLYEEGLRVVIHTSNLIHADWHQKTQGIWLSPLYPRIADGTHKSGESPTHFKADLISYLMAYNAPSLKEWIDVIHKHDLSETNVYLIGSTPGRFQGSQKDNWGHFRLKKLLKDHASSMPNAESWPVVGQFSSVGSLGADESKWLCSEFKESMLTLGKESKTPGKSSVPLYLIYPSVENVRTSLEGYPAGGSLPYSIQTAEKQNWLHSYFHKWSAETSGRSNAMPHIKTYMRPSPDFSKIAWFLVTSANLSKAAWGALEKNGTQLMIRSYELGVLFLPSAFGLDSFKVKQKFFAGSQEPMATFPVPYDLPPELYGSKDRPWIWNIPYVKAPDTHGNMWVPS
Test: qHTS Assay for Inhibitors of Tyrosyl-DNA Phosphodiesterase (TDP1); further: nearly all actives have a fitted effect of over 40% in size
Settings: recombinant TDP1, AlphaScreen DNA substrate cleavage; series mostly up to 130 µM
Source text: NIH Molecular Libraries Probe Production Network [MLPCN]
NIH Chemical Genomics Center [NCGC]
Assay Provider: Yves Pommier and Christophe Marchand, National Cancer Institute
Assay Title: qHTS Assay for Inhibitors of Tyrosyl-DNA Phosphodiesterase (TDP1); further: nearly all actives have a fitted effect of over 40% in size
Human tyrosyl-DNA phosphodiesterase I (Tdp1) is a rational anticancer target because this enzyme is involved in the repair of DNA lesions created by the trapping of human DNA topoisomerase I (Top1) following treatment by anticancer agents such as camptothecins. Recombinant Tdp1 was expressed and purified from E. coli in the laboratory (Anthony et al, Nucleic Acids Research, 2007, Vol. 35, 4474-4484). A Tdp1 DNA substrate bearing a 5' biotin and a 3' phospho-tyrosine was obtained by custom synthesis. This oligonucleotidic DNA substrate was subsequently coupled to a fluorescein isothiocyanate (FITC) group via the free amino group present on the phospho-tyrosine. Tdp1 was screened against the NCGC small molecule library using the AlphaScreen (AS) detection method in which a streptavidin donor AS bead is bound at the 5' end and an anti-FITC AS acceptor bead is bound at the 3' end of the DNA oligonucleotidic substrate. In the presence of Tdp1, the enzyme cleaves the tyrosine-FITC group, leaving a 3' end phosphate on the DNA substrate. This cleavage reaction results in a loss of signal in AS.
[1] 3 ul of buffer is dispensed in columns 3 & 4 as negative control (no enzyme and maximum signal),
[2] 3 ul of enzyme (1 nM final) is dispensed in columns 1,2, 5-48,
[3] 1 ul of substrate (15 nM final) is dispensed throughout the plate,
[4] 1 ul of AS donor/acceptor bead mix (10 ug/ml final) is dispensed throughout the plate
3 ul of Tdp1 enzyme is dispensed to 1536-well Kalypsys black solid bottom plates. Compounds and controls (23 nl) are transferred via Kalypsys Pin Tool. The plates are incubated for 15 min at room temperature, and then 1 ul of substrate is added to start the reaction. After 5 min incubation at room temperature, 1 ul of AS donor/acceptor bead mix is added and the plates are further incubated for 10 min at room temperature. The detection is then performed on a PerkinElmer Envision reader.
Potency means the concentration at half of the fitted maximal effect.

Row | SMILES | Potency | activity change, negative = inhibition
1 | CCOC(=O)c1ccccc1NC(=O)CSc1nc2ccccc2c(=O)[nH]1 | inactive | 
2 | Cc1ccc2ccc3c(c2n1)NS(=O)(=O)c1ccccc1-3 | inactive | 
3 | C=CCn1c(CSc2nc3ccccc3s2)nnc1SCC(=O)NCc1ccco1 | 50.1 µM (active) | 
4 | COc1ccc(C2Nc3ccccc3C(=O)N2Cc2ccc(CNC(=O)CO)cc2)cc1COc1ccc(NC(C)=O)cc1 (centres undefined) | inactive | 
5 | CN1C(=O)/C(=C/c2ccco2)SC1=Nc1cccc(C(=O)O)c1 | 25.1 µM (active) | 
6 | CCOC(=O)c1scc(-c2ccccc2)c1S(=O)(=O)Nc1ccccc1F | inactive | 
7 | O=C(Nc1nnc(-c2ccc(Cl)cc2)o1)c1ccccc1Br | inactive | 
8 | Oc1ccc(Cl)cc1C1C=C(c2ccc3c(c2)OCO3)NC(c2c(F)cccc2Cl)N1 (centres undefined) | inactive | 
9 | Cc1ccc(C)c(N2C(=O)N(Cc3c(F)cccc3Cl)c3ccccc3S2(=O)=O)c1 | inactive | 
10 | CCCS(=O)(=O)Nc1cccc(-c2cn3ccsc3n2)c1 | inactive | 
11 | Cc1ccc(Cn2ncc3c4sc(C)cc4n(C)c3c2=O)c(C)c1 | inactive | 
12 | CC1CC(C)CN(c2oc(-c3ccc(OCc4ccc(Cl)cc4)cc3)nc2C#N)C1 (centres undefined) | inactive | 
13 | Cc1ccc(Nc2nc(N)nc(CN3CCN(Cc4ccccc4)CC3)n2)cc1Cl | inactive | 
14 | CCOC(=O)C1=C(C)c2ccccc2OC1C(=O)OCC (centres undefined) | inactive | 
15 | O=C(COC(=O)C12CC3CC(CC(C3)C1)C2)NCc1ccco1 | inactive | 
16 | CCC1(C)CC(=O)c2c(ccc3oc(C(=O)Nc4ccc(C(C)=O)cc4)c(C)c23)O1 (centres undefined) | inactive | 
17 | O=S(=O)(c1cccc(C(F)(F)F)c1)N1CCN(c2nc(-c3cccs3)nc3ccccc23)CC1 | inactive | 
18 | Cn1cccc1/C=C1\SC(=O)N(CC(=O)Nc2ccc(F)cc2)C1=O | inactive | 
19 | Cc1ccc(CCNC(=O)c2ccc(CS(=O)(=O)Cc3cccc(C)c3)o2)cc1 | inactive | 
20 | Cc1ccc(NC(=O)CCCn2c(=O)c3cccn3c3ccccc32)cc1Cl | inactive | 
21 | O=C1CCCC2=C1[C@@]1(CCC(c3ccccc3)C1)N=C(Nc1nc3ccccc3o1)N2 (some centres undefined) | inactive | 
22 | N#CN1CCC(NC(=O)c2ccc(F)cc2)CC1 | inactive | 
23 | Cc1noc(C)c1-c1ccc2ncnc(NCc3ccc(F)c(F)c3)c2c1 | inactive | 
24 | CN(C)c1ccc(C(CNS(=O)(=O)c2cc(F)ccc2F)N2CCOCC2)cc1 (centres undefined) | inactive | 
25 | C=CCNC(=O)c1ccc2nc(-c3ccco3)c(-c3ccco3)nc2c1 | inactive | 

Row | SMILES | Potency | activity change, negative = inhibition
26 | Cc1ccc(CCC(=O)Nc2ncc(Cc3cc(Cl)ccc3Cl)s2)o1 | inactive | 
27 | CCOC(=O)c1ccc(NC(=O)c2c(NCc3cccc(OC)c3)sc3c2CCC3)cc1 | inactive | 
28 | CCOC(=O)C1=NO[C@@]2(C=C(Br)C(=O)[C@H]3O[C@H]32)C1 | 8.91 µM (active) | 
29 | CCCNC(=O)CN(Cc1ccccc1F)S(=O)(=O)c1ccc(C)cc1 | inactive | 
30 | COc1ccc(NC(=O)CSc2nc3ccccc3[nH]2)cc1 | inactive | 
31 | COc1cccc(Cn2c(SCc3ccc(C(=O)N4CCC(C)CC4)cc3)nc3ccncc32)c1 | inactive | 
32 | CN(C)c1ccc(C(=O)NCC(=O)OC(C(=O)Nc2cc(C(F)(F)F)ccc2Cl)c2ccccc2)cc1 (centres undefined) | inactive | 
33 | CCOCN(C(=O)Cn1c(C(C)O)nc2ccccc21)c1c(C)cccc1CC (centres undefined) | 89.1 µM (active) | 
34 | COc1cccc(OC2=NS(=O)(=O)c3ccccc32)c1 | inactive | 
35 | C=CCCN(C(Cc1ccccc1)C(=O)OC)S(=O)(=O)c1cc(Br)ccc1Br (centres undefined) | inactive | 
36 | Cc1cc(=O)oc2cc(OC(C)C(=O)Nc3ccc(N4CCOCC4)cc3)ccc12 (centres undefined) | inactive | 
37 | CCn1c(COc2ccccc2)nnc1SCC(=O)NCc1ccco1 | inactive | 
38 | CC1CCCN(C(=O)c2cc(-c3ccco3)nc3ccccc23)C1 (centres undefined) | inactive | 
39 | Nc1ccc2c3c(cccc13)C(=O)NC2=O | inactive and 50.1 µM (active) | 
40 | COc1ccc(NC(=O)c2sc3nc[nH]c(=O)c3c2C)cc1 | inactive | 
41 | N#Cc1ccc(OC2=NS(=O)(=O)c3ccccc32)cc1 | inactive | 
42 | Cc1cc(C)c(C#N)c(N2CCC(C(N)=O)CC2)n1 | inactive | 
43 | Brc1nc2ncnc(NCc3ccco3)c2[nH]1 | inactive | 
44 | CSc1nnc(SCc2nc3sc(C(=O)O)c(C)c3c(=O)[nH]2)s1 | 22.4 µM (active) | 
45 | O=c1[nH]c(=S)[nH]c2[nH]c(=S)[nH]c12 | 8.91 µM (active) | 
46 | COc1ccc(C2Nc3ccccc3C(=O)N2Cc2ccc(Cl)cc2)cc1COc1ccc(NC(C)=O)cc1 (centres undefined) | inactive | 
47 | COc1ccc(S(=O)(=O)NCC(c2ccc(N(C)C)cc2)N2CCc3ccccc32)cc1OC (centres undefined) | inactive | 
48 | Cc1ccc(-n2ncc3c(NCCCn4ccnc4)ncnc32)cc1Cl | inactive | 
49 | Cc1cc(NC(=O)CSc2nc(=O)cc(N)n2-c2ccc(F)cc2)no1 | 100 µM (active) | 
50 | O=Cc1ccc(OCc2cn3ccccc3n2)cc1 | inactive | 

Row | SMILES | Potency | activity change, negative = inhibition
51 | Oc1ccc(/C=C/c2c(F)cccc2F)c2cccnc12 | inactive | 
52 | COc1cc(F)c(S(=O)(=O)N2CCCN(S(=O)(=O)c3ccc(N)cc3)CC2)c(F)c1 | inactive | 
53 | O=C(O)c1ccc2c(c1)N(Cc1ccc(F)cc1)C(=O)c1ccccc1S2=O (centres undefined) | inactive | 
54 | Cc1cccc(N2CCN(S(=O)(=O)c3ccc(-c4cc(C)no4)s3)CC2C)c1 (centres undefined) | inactive | 
55 | Cc1csc(NC(=O)CSc2nc(=O)cc(N)n2-c2ccc(F)cc2)n1 | inactive | 
56 | Cc1ccc(Cc2cnc(N)s2)o1 | 20 µM (active) | 
57 | COc1ccc(N2C(=O)CSC23C(=O)N(Cc2cccc(F)c2)c2ccccc23)cc1Cl (centres undefined) | inactive | 
58 | Cc1nnc(SCC(=O)Nc2ccc(S(=O)(=O)Nc3ccc(Cl)nn3)cc2)s1 | 39.8 µM (active) | 
59 | CCCCNC(=O)Cn1c(SCc2cccc(Cl)c2)nc2ccncc21 | inactive | 
60 | COc1ccc(C2Nc3ccccc3C(=O)N2Cc2ccco2)cc1COc1cccc(NC(C)=O)c1 (centres undefined) | inactive | 
61 | O=C(OCC#CCSc1nnc(-c2ccco2)o1)c1ccc(F)cc1 | inactive | 
62 | Cc1nn2c(=O)cc(COC(=O)c3cccc(NC(=O)COc4ccccc4Cl)c3)nc2s1 | inactive | 
63 | O=C(CNC(=O)c1ccc(Cl)c(C(F)(F)F)c1)OC(C(=O)Nc1cc(C(F)(F)F)ccc1Cl)c1ccccc1 (centres undefined) | inactive | 
64 | O=C(O)CCC(=O)N(Cc1ccccc1)Cc1ccccc1 | inactive | 
65 | N#Cc1c(N2CCCCC2)nc(N)c2c(N)nc(SCC(=O)O)cc12 | 50.1 µM (active) | 
66 | Cc1cccc(N2CCN(c3ccc(C(=O)O)cc3NC(=O)c3ccccc3F)CC2C)c1 (centres undefined) | inactive | 
67 | O=C(CNC(=O)c1ccccc1)OC(C(=O)Nc1cc([N+](=O)[O-])ccc1F)c1ccccc1 (centres undefined) | inactive | 
68 | COC(=O)c1ccc(NC(=O)CCc2c(C)nn(-c3ccc(N4CCCC4)nn3)c2C)cc1 | inactive | 
69 | N#Cc1nc(Nc2cc(F)cc(Cl)c2)nc(NC2CCCC2)n1 | inactive | 
70 | COc1ccc(/C=C2\SC(=S)N(CCC(=O)Nc3ccccn3)C2=O)cc1OC |  | 5.5% [at 0.0935 µM] (inactive)
71 | CN(C)S(=O)(=O)c1cccc(-c2nn(-c3ccccc3)cc2/C=C2\SC(=S)N(CC(=O)O)C2=O)c1 | inactive | 
72 | CCOC(=O)c1ccc(NC(=O)CC2C(=O)N(c3ccccc3)C(=O)N2Cc2cccs2)cc1 (centres undefined) | inactive | 
73 | C=Cc1ccc(C(=O)N2CCCC(CCC(=O)N3CCN(c4ccccn4)CC3)C2)cc1 (centres undefined) | 1.26 µM (active) | 
74 | COc1ccc(NC(=O)CSc2nc(NS(=O)(=O)c3ccc(C)cc3)cc(=O)[nH]2)cc1 | 20 µM (active) | 
75 | CCCCCCC1(C)NC(c2ccc3c(c2)OCO3)=CC(c2ccccc2O)N1 (centres undefined) | inactive | 

Row | SMILES | Potency | activity change, negative = inhibition
76 | COc1ccc(NC(=O)CCN2C(=O)/C(=C/c3ccc4c(c3)OCO4)SC2=S)cc1 | inactive | 
77 | COc1cccc(C2c3c(ncn(-c4cccc(Br)c4)c3=N)Oc3ccc4ccccc4c32)c1 (centres undefined) | inactive | 
78 | CCN(CC)c1nc(C#N)nc(OC)n1 | inactive | 
79 | O=C(CCc1ccccc1)NCCc1cccs1 | inactive | 
80 | Cc1ccc(Cl)cc1NC(=O)C(C)n1nnc2sc(-c3ccccc3)cc2c1=O (centres undefined) | inactive | 
81 | COc1cccc(NC(=O)C(=O)NCC(c2ccc3c(c2)OCO3)N2CCN(C)CC2)c1 (centres undefined) | inactive | 
82 | CN(C)Cc1cn(-c2ccccc2)nc1-c1ccccc1 | inactive | 
83 | Cc1cc(C)c2oc(-c3cccc(NC(=O)c4cccc(F)c4)c3C)nc2c1 | inactive | 
84 | CN1C(=O)/C(=C\c2ccc(-c3ccccc3)o2)SC1=S | inactive | 
85 | COc1ccc(C(=O)Nc2ccc(-n3nncc3-c3ccccc3)cc2)cc1OC | inactive | 
86 | COC(=O)c1ccccc1NC(=O)c1ccc2c(=O)n3c(nc2c1)CCCCC3 | inactive | 
87 | Cc1cc(=O)oc2cc(NC(=O)C(C)Oc3ccccc3)ccc12 (centres undefined) | 56.2 µM (active) | 
88 | O=C(CSc1nc2ccccc2c(=O)[nH]1)Nc1nc(-c2ccc(Br)cc2)cs1 | 12.6 µM (active) | 
89 | C=CCCN(Cc1ccccc1)S(=O)(=O)c1ccccc1Br | 39.8 µM (active) | 
90 | O=S1(=O)N=C(Oc2cccc(Br)c2)c2ccccc21 | inactive | 
91 | C=CC1=C(C(=O)O)N2C(=O)[C@@H](NC(=O)/C(=N\OCC(=O)O)c3csc(N)n3)[C@H]2SC1 | 14.1 µM (active) | 
92 | O=C1CCc2cc(S(=O)(=O)Nc3cccc(Oc4ccccc4)c3)ccc2N1 | inactive | 
93 | COc1ccc(-c2c3c(=O)n(C)c(=O)n(C)c3c3c(C)nc4ccccc4n23)cc1 | inactive | 
94 | CCc1ccc(OCCCn2c(CCCNC(=O)C3CCCCC3)nc3ccccc32)cc1 | inactive | 
95 | CC(C)c1ccc(C2CC(=O)N3CN(C4CCCCC4)CSC3=C2C#N)cc1 (centres undefined) | inactive | 
96 | O=C(CCC1CCCN(C(=O)Cc2ccc(F)cc2)C1)N1CCN(c2ccccn2)CC1 (centres undefined) | inactive | 
97 | Cc1ccnc2nc(C(=O)Nc3nnc(-c4ccccc4)o3)nn12 | 50.1 µM (active) | 
98 | O=C(Nc1ccc2nc(SCCOc3ccccc3Cl)sc2c1)c1ccco1 | inactive | 
99 | COc1ccc(C(=O)N(Cc2ccccc2)Cc2ccc(OC)c(COc3ccc(NC(C)=O)cc3)c2)c(O)c1 | inactive | 
